Chlamy TAG – inducers of TAG accumulation in Chlamydomonas, primary screen, qHTS, Chlamydomonas reinhardtii | Nile Red fluorescence, 72 h | hit rate 0.84% among 44,000 | calls only at 10 µM (by protocol); call rule not given here;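 also: hits raise Nile Red signal meaning more stored TAG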
An asterisk follows results filed as active; i = inactive; + = active, no number. Only a selection was taken, and hits are over-represented in it overall.

SMILES	Chlamy TAG
c1ccc(CN2CCN(C3CCCCC3)CC2)cc1	+
COc1ccc(OC)c(CN2CCN(c3ccccc3C)CC2)c1	i
Fc1ccc(CN2CCN(c3ccccc3)CC2)cc1	i
O=C(COc1ccccc1)N1CCN(Cc2ccc3c(c2)OCO3)CC1	i
Cc1ccc(CN2CCN(c3ccc(F)cc3)CC2)cc1	+
Oc1ccc(CN2CCN(Cc3ccccc3)CC2)cc1	+
OCCN1CCN(Cc2ccc(F)cc2F)CC1	i
O=[N+]([O-])c1ccc(N2CCNCC2)cc1N1CCCC1	i
C=CCOc1ccccc1CN(C)CCc1ccc(OC)c(OC)c1	i
Fc1ccc(N2CCN(Cc3ccccc3)CC2)cc1	+
O=[N+]([O-])c1ccccc1CNCCc1ccccc1	i
Fc1ccccc1N1CCN(Cc2ccc(Cl)cc2)CC1	i
Clc1ccc(CN2CCN(c3ccccc3)CC2)cc1Cl	i
COc1cc(CNCCc2ccc(Cl)cc2)cc(OC)c1O	i
Clc1ccccc1N1CCN(Cc2ccccc2)CC1	i
Fc1ccccc1N1CCN(Cc2ccc3c(c2)OCCO3)CC1	i
c1ccc(CN2CCN(c3ccccc3)CC2)cc1	i
OC1CCN(CCc2ccccc2)CC1	i
Cc1ccccc1N1CCN(Cc2ccc(O)cc2)CC1	+
COc1cccc(N2CCN(Cc3ccc([N+](=O)[O-])cc3)CC2)c1	+
CCCCn1c(=O)c(C(=O)Nc2ccc(F)cc2)c(O)c2ccccc21	i
CC(CCCC(C)(C)O)NC1CCCCCC1 (stereo unspecified)	i
Cc1ccc(CN2CCN(CCO)CC2)cc1	+
COc1ccc(CN2CCN(c3ccccc3Cl)CC2)cc1	i
OCCN1CCN(Cc2ccc(F)cc2)CC1	i
SMILES	Chlamy TAG
COc1ccc(N2CCN(Cc3ccc(F)cc3)CC2)cc1	i
COc1ccc(CN2CCN(c3ccccc3)CC2)cc1C	i
COc1cccc(CN2CCN(c3cccc(Cl)c3)CC2)c1	i
COc1ccccc1N1CCN(Cc2ccc(C)cc2)CC1	+
COc1ccc(N2CCN(Cc3ccc([N+](=O)[O-])cc3)CC2)cc1	i
O=[N+]([O-])c1ccc(N2CCN(Cc3ccc(Cl)cc3)CC2)cc1	i
Cc1ccccc1CN1CCN(c2cccc(C)c2C)CC1	i
COc1ccc(OC)c(CNCCc2ccc([N+](=O)[O-])cc2)c1	+
C1CCCC(N2CCOCC2)CCC1	i
CCOc1ccc(CN2CCN(c3ccccc3C)CC2)cc1	+
O=C(COc1ccccc1)N1CCN(Cc2cccc([N+](=O)[O-])c2)CC1	i
O=[N+]([O-])c1ccc(N2CCN(Cc3c(F)cccc3F)CC2)cc1	i
Oc1c(Cl)cc(Cl)cc1CN1CCN(c2ccccc2)CC1	i
CCCSc1nc2ccccc2c(=O)n1-c1ccccc1	i
Cc1[nH]c2ccc(C(=O)O)cc2c1CCN	i
COc1ccc(CN2CCN(c3ccccc3Cl)CC2)cc1OC	i
O=[N+]([O-])c1ccc(NCCO)c2cccnc12	i
Brc1cccc(CN2CCCCC2c2cccnc2)c1 (stereo unspecified)	i
Nc1ccc(F)cc1C(=O)c1ccccc1	+
Clc1cccc(N2CCN(Cc3ccc4c(c3)OCO4)CC2)c1	i
CCc1ccc(CN2CCN(C)CC2)cc1	i
Fc1ccc(CN2CCN(c3cccc(Cl)c3)CC2)cc1	+
CCOc1ccccc1CN1CCN(c2ccc(Cl)cc2)CC1	i
CN1CCN(Cc2ccccc2)CC1	i
CN1CCN(c2ccc([N+](=O)[O-])c(Sc3nccn3C)c2)CC1	i
SMILES	Chlamy TAG
Fc1cccc(CN2CCN(c3ccccc3)CC2)c1	i
CN1CCN(Cc2c(Cl)cccc2Cl)CC1	i
Oc1ccc(CN2CCN(c3ccccc3)CC2)cc1	+
Nc1ccc(Cl)cc1C(=O)c1ccccc1	i
Cc1ccnc(-n2c(CN3C(=O)c4ccccc4C3=O)nc3ccccc3c2=O)c1	i
COc1ccccc1N1CCN(Cc2ccc(Cl)cc2)CC1	+
Fc1ccc(CN2CCN(c3cccc(Cl)c3)CC2)c(F)c1	i
CCOc1ccc(CN2CCN(c3ccc(OC)cc3)CC2)cc1	i
CC(=O)c1ccc(OC(=O)N(C)C)cc1	i
Oc1ccc(CN2CCN(c3cccc(Cl)c3)CC2)cc1	+
COc1cc2c(no[n+]2[O-])n2nnnc12	i
COc1ccccc1N1CCN(Cc2ccc(C(C)C)cc2)CC1	i
Cc1ccccc1N1CCN(Cc2cccc([N+](=O)[O-])c2)CC1	i
CCCCc1nc2ccccc2c(=O)n1-c1ccccc1	i
COc1ccccc1CN1CCN(c2ccccc2Cl)CC1	i
O=C1NC(=O)C(CC2CCCCC2)C(=O)N1	i
C#CCOc1ccc(Br)cc1/C=C/[N+](=O)[O-]	i
COc1ccc(CN2CCN(c3cccc(Cl)c3)CC2)cc1O	i
Cc1cccc(C=Cc2nc3ccccc3c(=O)n2-c2cccc(O)c2)c1	i
Clc1cccc(CN2CCN(Cc3ccc4c(c3)OCO4)CC2)c1	i
OCCN1CCN(Cc2ccccc2)CC1	i
CN1CCN(Cc2ccc(Cl)cc2)CC1	i
Oc1cccc(CN2CCN(c3ccccc3Cl)CC2)c1	i
Clc1ccc(CN2CCN(Cc3ccc4c(c3)OCO4)CC2)cc1	i
CN1CCN(c2ccc(F)cc2[N+](=O)[O-])CC1	i
